Source: PubChem BioAssay
LYPLA1 inh – LYPLA1 (human) inhibition in PME1 counter-screen | O75608 | recombinant LYPLA1, FP-Rh probe fluorescence polarization | inhibition, % at 5.9 µM | actives 0.16% (n = 320,000) | AID 2174;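 active = inhibition above the mean of all tested compounds plus 3 SD, set per campaign, cut at about 14% in these data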;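 note: inhibitors block serine hydrolase probe labeling of LYPLA1 so polarization falls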
PP1 counter – counter-screen for PP5 inhibitors: inhibitors of human PP1-alpha. inhibition, % at 6.7 µM. purified PP1alpha, OMFP fluorescence. AID 2235. P62136. actives 0.9% (n = 320,000);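 active = inhibition above the mean inhibition of all tested compounds plus 3 SD, computed separately for each screening campaign, cut at about 15% in these data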
Fam108B counter – counter-screen for RBBP9 inhibitors: inhibitors of mouse Fam108B; inhibition, % at 9.51 µM; actives 0.33% (n = 300,000); recombinant Fam108B, FP-Rh probe fluorescence polarization;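 active = inhibition above the screen mean inhibition plus 3 SD, computed separately per campaign, cut at about 18% in these data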;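 note: inhibitors lower polarization as less probe binds the enzyme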
LYPLA2 inh – blocks human lysophospholipase 2, a PME1 counter-screen | inhibition, % at 5.9 µM | actives 0.38% (n = 320,000) | O95372 | AID 2177 | recombinant LYPLA2, FP-Rh probe fluorescence polarization;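 active = inhibition above the screen-wide mean plus 3 SD, limit set per campaign, cut at about 26% in these data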
PME-1 primary – PME-1 (human) inhibition. Q9Y570. recombinant PME-1, FP-Rh probe fluorescence polarization. inhibition, % at 5.9 µM. actives 0.53% (n = 320,000). AID 2130;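 active = inhibition above the campaign mean of all compounds plus 3 SD, cut at about 26% in these data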;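 note: competitive labeling of PME-1 active site by serine hydrolase directed probe; inhibitors block probe labeling so polarization falls and inhibition rises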
PP5 inh – inhibitors of human protein phosphatase 5 (PP5); purified PP5c, OMFP substrate fluorescence; inhibition, % at 6.7 µM; actives 0.18% (n = 320,000);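 active = inhibition above the campaign's mean inhibition across all tested compounds plus 3 SD, cut at about 9.5% in these data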
Target sequence (P53041 whole entry, looked up): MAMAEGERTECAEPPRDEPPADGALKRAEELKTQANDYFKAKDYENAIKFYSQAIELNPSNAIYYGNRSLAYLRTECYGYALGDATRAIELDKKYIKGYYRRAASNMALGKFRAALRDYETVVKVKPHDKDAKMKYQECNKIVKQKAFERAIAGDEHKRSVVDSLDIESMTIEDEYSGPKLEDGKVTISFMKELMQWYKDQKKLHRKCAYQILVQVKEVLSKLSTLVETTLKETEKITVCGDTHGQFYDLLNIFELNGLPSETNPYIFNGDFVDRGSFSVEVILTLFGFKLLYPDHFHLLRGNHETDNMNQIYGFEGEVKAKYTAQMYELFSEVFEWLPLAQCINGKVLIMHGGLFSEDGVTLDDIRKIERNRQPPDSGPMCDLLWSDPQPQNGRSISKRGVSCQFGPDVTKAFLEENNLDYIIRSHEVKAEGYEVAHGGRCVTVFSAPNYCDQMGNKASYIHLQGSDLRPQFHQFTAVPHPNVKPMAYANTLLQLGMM
PP5 conf – confirmation of human PP5 phosphatase inhibitors; shares compounds with PP5 inh; Purified PP5, fluorogenic phosphatase substrate, fluorescence; inhibition, % at 6.7 µM; actives 22% (n = 460); in the data active = inhibition above about 9.5%
PP1 inh counter – counter-screen for PP5 inhibitors: human PP1 phosphatase inhibition | shares compounds with PP5 inh | inhibition, % at 6.7 µM | actives 4% (n = 460) | PP1 enzyme, fluorescent phosphatase substrate; in the data active = inhibition above about 16%
Large screens that a line does not name were inactive (follow-up assays come after a bar, where shown). Most compounds without a hit are left out; they make up all but 1.8% or so of the library.

CCOc1ccc(CCNC(=O)CCNC(=O)c2ccc(Br)cc2)cc1OCC	none
COc1ncnc2c1ncn2CC1COC(C)(C)O1 (stereo unspecified)	none
Cc1ccc(OC(F)F)c(NC(=O)Nc2cccc(C(F)(F)F)c2)c1	PP5 inh 13.1 | PP5 conf inactive | PP1 inh counter inactive
O=C(Nc1cc(C(F)(F)F)cc(C(F)(F)F)c1)c1ccc(Cn2cc(C(F)(F)F)ccc2=O)cc1	PP5 inh 11 | PP5 conf 11 | PP1 inh counter inactive
Cc1ccc(NC(=O)C2C3C=CC(O3)C2C(=O)O)cc1C (stereo unspecified)	PP5 inh 23 | PP5 conf inactive | PP1 inh counter 23
COc1ccc(NC(=O)/C=N/O)cc1	none
O=C(OCC(=O)N1CCN(c2ccccc2)CC1)c1ccc(O)cc1O	none
O=C(Nc1ccc(OCC(F)(F)C(F)F)c(C(F)(F)F)c1)c1ccccc1O	PP5 inh 11 | PP5 conf inactive | PP1 inh counter inactive
COc1ccccc1C(=O)N1CCN(Cc2ccc3c(c2)OCO3)CC1	none
O=C(Nc1ccn(Cc2c(F)c(F)cc(F)c2F)n1)c1ccc(COc2ccc(Cl)cc2Cl)o1	PP5 inh 9.8 | PP5 conf inactive | PP1 inh counter inactive
COc1ccc2cc(C(=O)C3CCCN(C(=O)c4cncs4)C3)ccc2c1 (stereo unspecified)	none
Cc1cccc(NC(=O)C2C3C=CC(O3)C2C(=O)O)c1C (stereo unspecified)	PP5 inh 10 | PP5 conf inactive | PP1 inh counter inactive
O=C(O)c1nnn(-c2cccc(C(F)(F)F)c2)c1-c1ccccc1	none
COc1ccc(N2CC(C(=O)NNC(=O)c3ccc(Br)cc3)CC2=O)c(OC)c1 (stereo unspecified)	none
COc1cccc(C(C(=O)NC2CCCC2)N(C(=O)c2ccco2)c2ccccc2)c1OC (stereo unspecified)	none
Cc1occc1-c1nnc(SCC(=O)NC2CC2)n1C(C)C	none
CCN1CCCC1CNC(=O)c1cc([N+](=O)[O-])c(N(C)C)cc1OC (stereo unspecified)	none
O=C(CNS(=O)(=O)c1ccc(Cl)c(C(F)(F)F)c1)NC1CCCCC1	none (no result: Fam108B counter)
Cc1ccc(C(=O)NNc2cc(N3CCCC3)nc(N3CCCC3)n2)cc1	PP5 inh 17.3 | PP5 conf 40.3 | PP1 inh counter inactive
CCOC(=O)N1CCC2(CC1)NCCc1c2[nH]c2ccccc12	PP5 inh 12 | PP5 conf inactive | PP1 inh counter inactive
COc1ccc(C(=O)NC2CCN(CC(=O)NCc3cccc(OC)c3)CC2)cc1	PP5 inh 11.6 | PP5 conf inactive | PP1 inh counter inactive
Cc1c(C(=O)N2CCN(C3CCS(=O)(=O)C3)CC2)oc2c(F)cccc12 (stereo unspecified)	none (no result: Fam108B counter)
COC(=O)c1sc(N)c(C(=O)OC)c1COC(=O)c1c(C)noc1C	PP5 inh 10 | PP5 conf inactive | PP1 inh counter inactive
CC1CCN(CC(CS(=O)(=O)c2ccc([N+](=O)[O-])cc2)N2CCC(C)CC2)CC1 (stereo unspecified)	none
O=[N+]([O-])c1ccccc1NCCNS(=O)(=O)c1ccc(Cl)cc1	none
CC(C)COC(=O)N1CC(O)CC1C(=O)O (stereo unspecified)	PP5 inh 11 | PP5 conf inactive | PP1 inh counter inactive
O=C(CSC1=NS(=O)(=O)c2ccccc2N1)Nc1cccc(F)c1	none
COC(=O)CCC(=O)OC1(C)C(=O)C=C2C=C(C3CC3)N(CCCCO)C=C2C1=O (stereo unspecified)	PP5 inh 13.6 | PP5 conf 33.8 | PP1 inh counter inactive
CCn1c(SCC(=O)c2ccc(O)c(O)c2)nnc1-c1ccc(C)cc1	none
O=C(c1ccc(Cl)cc1)N1CCN(c2ccc([N+](=O)[O-])c(NCc3cccnc3)c2)CC1	none
Nc1nnc(SCc2ccc(F)cc2Cl)s1	PP5 inh 13 | PP5 conf inactive | PP1 inh counter inactive
CCN1C(=O)[C@H]2[C@@H](c3ccc(Cl)cc3)N3C(=O)CN(CC4CC4)C(=O)[C@@]3(C)[C@H]2C1=O	none
O=C(C1CCC(CNS(=O)(=O)c2ccccc2)CC1)N1CCCCC1 (stereo unspecified)	PP5 inh 9.9 | PP5 conf inactive | PP1 inh counter inactive
Cc1nn(Cc2c(F)c(F)c(F)c(F)c2F)c(C)c1NC(=O)c1ccc(COc2ccc(Cl)cc2Cl)o1	PP5 inh 10.1 | PP5 conf inactive | PP1 inh counter inactive
Cc1cccc(NC(=O)C2C3C=CC(O3)C2C(=O)O)c1 (stereo unspecified)	PP5 inh 9.8 | PP5 conf inactive | PP1 inh counter inactive
COc1cccc(CN2CC(C(=O)NCCN3CCOC3=O)CCC2=O)c1 (stereo unspecified)	none
COc1cc(C=O)ccc1OC(=O)Nc1ccccc1	PP5 inh 12 | PP5 conf inactive | PP1 inh counter inactive
Cc1c(S(=O)(=O)N2CCCCC2)c(=O)n(C)c(=O)n1C	none
CC1(C)Cc2cccc(OCC(=O)Nc3cccnc3Cl)c2O1	PP5 inh 16.3 | PP5 conf inactive | PP1 inh counter inactive
O=C(Nc1ccc(OCC(F)(F)C(F)F)c(C(F)(F)F)c1)c1ccccc1	none
Cc1cc(C(=O)N2CCc3ccccc32)c2ccccc2n1	PP5 inh 9.8 | PP5 conf inactive | PP1 inh counter inactive
Nc1ccccc1C(=O)N1CCc2ccccc21	PP5 inh 10.2 | PP5 conf inactive | PP1 inh counter inactive
Oc1ccccc1NCC(O)Cn1ccc2ccccc21 (stereo unspecified)	PP5 inh 9.8 | PP5 conf inactive | PP1 inh counter inactive
O=S(=O)(c1ccc(OC(F)(F)F)cc1)N1CCC(O)(c2cccc(C(F)(F)F)c2)CC1	PP5 inh 11 | PP5 conf inactive | PP1 inh counter inactive
c1ccc2c(c1)oc1c(N3CCOCC3)ncnc12	none
Cc1cc(C)cc(OCC(=O)Nc2ccncc2)c1	none
COCCOC(=O)c1c(C)oc2ccc(OC(=O)c3cccs3)cc12	PP5 inh 10.5 | PP5 conf inactive | PP1 inh counter inactive
CCN(CC)Cc1c(O)ccc2c(=O)c(-c3ccc(Cl)cc3)coc12	none
COC(=O)CCC(=O)OC1(C)C(=O)C=C2C=C(C3CC3)N(CCCOC(C)C)C=C2C1=O (stereo unspecified)	PP5 inh 10.4 | PP5 conf 35.0 | PP1 inh counter inactive
